# Test results taken from PubChem BioAssay AID686978 (National Center for Advancing Translational Sciences (NCATS), 2013).
# In all, about 420,000 compounds went through this assay and about 64,000 (15%) were called active. Another 27% or so got no clear call; they are omitted. Calls follow the shape of the dose curve; as a rule, active = well fitted inhibition curve with a large enough effect; inconclusive = small, poorly fitted or top-dose-only effect; inactive = flat fitted curve, though single readings scatter. These entries were drawn from the full list. Where a call stands in place of a potency, no number is given.
# Assay: qHTS for Inhibitors of human tyrosyl-DNA phosphodiesterase 1 (TDP1): qHTS in cells in absence of CPT; also: nearly all actives have a fitted effect of over 55% in size
# Settings: DT40 Tdp1-/- hTDP1 cells, no CPT, ATP luminescence, 48 h; activity change, negative = growth inhibition: at 46.2 µM (top of the series)
# Method in brief: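 A cellular qHTS used chicken DT40 cells lacking endogenous Tdp1 but carrying stably transfected human TDP1. Compounds were applied without camptothecin, and cell growth kinetics were judged by ATP-dependent luminescence after ≥48 hr.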
# Potency is read from the fitted curve at half-maximal effect.
row,Compound,Potency
1,O=C(NC1CCCCC1)C(c1cc2ccccc2o1)n1c(=O)c(-c2ccco2)nc2ccccc21 (stereo unspecified),16.4 µM (active)
2,CNc1ccc(-c2nc(-c3ccccc3C)no2)cc1[N+](=O)[O-],inactive
3,CSc1ccccc1NC(=O)Cc1ccc(Br)cc1,inactive
4,NS(=O)(=O)c1cc2c(cc1Cl)NC(C(Cl)Cl)NS2(=O)=O (stereo unspecified),inactive
5,O=C(CSc1nc2nccnc2c(=O)n1Cc1cccs1)Nc1ccccc1F,inactive
6,Cc1ccc(CCCOC(=O)C[N+]2(C)CCCC2)cc1,inactive
7,Cn1cc(S(=O)(=O)Nc2ccc(Cl)cc2Cl)c(=O)n(C)c1=O,inactive
8,COc1cccc(NC(=O)CN2C(=O)c3ccccc3Sc3ncccc32)c1,18.4 µM (active)
9,CCc1ccc(NC(=O)COC(=O)c2cccs2)cc1,inactive
10,CC(C)c1ccc(S(=O)(=O)N2CCC3(CC2)OCCO3)cc1,inactive
11,Cc1cc(C)c(C(N)=O)c(Cl)n1,inactive
12,CCOc1ccc(CCN2C(=S)N([C@@H](CC(C)C)CN3CCC[C@@H]3CN3C(=S)NC[C@@H]3Cc3ccc(O)cc3)C[C@@H]2CC(C)C)cc1,23.1 µM (active)
13,Cc1c(NC(=O)CSc2cccc3cccnc23)c(=O)n(-c2ccccc2)n1C,23.1 µM (active)
14,CCOC(=O)c1ccc(NC(=O)CNC(=O)c2ccco2)cc1,inactive
15,C[C@H]1CN([C@@H](C)CO)C(=O)Cc2cc(NS(C)(=O)=O)ccc2O[C@@H]1CN(C)CC1CC1,inactive
16,CC(=O)N1CCOc2ccc(S(=O)(=O)N3CCC(C(=O)Nc4ccccc4F)CC3)cc21,inactive
17,Cc1cccc(N2CCN(S(=O)(=O)c3ccc4[nH]c5c(c4c3)CCCCC5)CC2)c1C,4.61 µM (active)
18,CSc1ccc(CN2CCC2(C)C(=O)Nc2ccc(C)c(O)c2)cc1 (stereo unspecified),18.4 µM (active)
19,COc1ccc2c(c1)CCCO[C@]21O[C@H](CCO)C[C@H](O)[C@H]1O,inactive
20,CCOc1ccc(-n2cnnn2)cc1S(=O)(=O)N1CCC(C)CC1C (stereo unspecified),inactive
21,CC(C[N+](C)(C)C)OC(N)=O (stereo unspecified),inactive
22,O=C(Nc1ccc(Cl)cc1)C1c2cccc[n+]2CC(=O)N1Cc1ccc2c(c1)OCO2 (stereo unspecified),1.03 µM (active)

row,Compound,Potency
1,O=C(O)C1C2C=CC(O2)C1C(=O)NCCc1cccc(Cl)c1 (stereo unspecified),inactive
2,CN(C(=N)N)c1ccc(/C=C2\C=Cc3ccccc32)cc1,2.82 µM (active)
3,CCOc1ccc(/C(O)=C2/C(=O)C(=O)N(Cc3cccnc3)C2c2ccc(N(C)C)cc2)c(C)c1 (stereo unspecified),inactive
4,CCCCn1c(N)c(N(CC)C(=O)c2ccc(N(C)S(=O)(=O)c3ccc(C)cc3)cc2)c(=O)[nH]c1=O,inactive
5,CCOC(=O)CNC(=O)CSc1ccc2nnc(-c3cccnc3)n2n1,inactive
6,COc1cc(C(=O)N2CCOCC2)cc(OC)c1OC,inactive
7,CN1CCN(c2ccc(S(=O)(=O)N3CCCCC3)cc2NC(=O)Cc2ccccc2F)CC1,inactive
8,CCc1cccc(NC(=S)N(CCN(C)C)C2CCN(C(C)C)CC2)c1,inactive
9,CCN(CC)S(=O)(=O)c1ccc(N2CCCC2)c(NC(=O)c2ccc([N+](=O)[O-])o2)c1,23.1 µM (active)
10,Cc1ccc(C(=O)Nc2cccc3ncccc23)cc1[N+](=O)[O-],inactive
11,O=C(OCCOc1ccccc1F)c1cc(S(=O)(=O)N2CCOCC2)ccc1F,inactive
12,COc1cc(NC(=S)N2CCCC(C)C2)cc(OC)c1OC (stereo unspecified),inactive
13,CCCC(=O)N(CCN1CCOCC1)c1nc2ccc(OCC)cc2s1,inactive
14,CCOc1ccccc1CNC(=O)C1CCCN(S(=O)(=O)c2ccc3c(ccn3C)c2)C1 (stereo unspecified),16.4 µM (active)
15,COc1ccc(C(=O)Nc2c(N)nc(SCC(=O)N3CCC(C)CC3)[nH]c2=O)cc1OC,inactive
16,CCOC(=O)NN1C(=O)c2ccccc2NC1c1ccccc1O (stereo unspecified),23.1 µM (active)
17,Cc1cccc(NC(=O)c2nc(S(=O)(=O)Cc3ccccc3)ncc2Cl)c1,2.06 µM (active)
18,Cc1ccc(N2CCN(C(=O)CCc3c(C)nc4c(c3C)c(=O)n(C)c(=O)n4C)CC2)c(C)c1,inactive
19,CCN1C(=O)[C@H]2[C@@H](c3ccc(C)cc3)N3C(=O)N(c4cccc(Br)c4)C(=O)[C@@]3(CC)[C@H]2C1=O,inactive
20,COc1ccc(OCC(O)CN(C)C(=O)C(C)Oc2ccccc2)cc1 (stereo unspecified),inactive
21,COc1ccc2c(c1)CC[C@@H]1[C@@H]2CC[C@]2(C)C(=O)CC[C@@H]12,inactive
22,COc1ccccc1CNC(=O)COC(=O)c1sc(C)nc1C,inactive

row,Compound,Potency
1,Cc1ccc(OCC(=O)OC(C)CN(C)Cc2ccccc2)cc1 (stereo unspecified),inactive
2,O=C(/C=C/c1ccc(Cl)cc1)NCCCn1ccnc1,inactive
3,COc1ccc(C(=O)NC(=S)N2CCNC(=O)C2CC(=O)OC(C)C)cc1 (stereo unspecified),inactive
4,CCc1ccccc1NC(=O)CCOc1ccccc1,inactive
5,O=C(CSc1nc(=O)n(Cc2cccnc2)c2c1CCC2)Nc1ccc(F)cc1F,inactive
6,CCOC(=O)c1[nH]c2ccc(C)cc2c1N=C(C)N(C)C,inactive
7,CS(=O)(=O)Nc1ccccc1N=C(c1ccccc1)c1ccccc1,inactive
8,COc1cccc(/C=N/NC(=O)CNC(=O)c2ccc(S(=O)(=O)N3CCOCC3)cc2)c1OC,inactive
9,CCC(=O)Nc1ccc2c(c1)nc(CCN1CCN(C)CC1)n2C,inactive
10,COc1cc(/C=N/NC(=O)c2ccc(N3CCCC3=O)cc2)ccc1O,16.4 µM (active)
11,COc1ccc(-c2ccc(=O)n(CC(=O)Nc3ccc(Br)cc3F)n2)cc1,inactive
12,O=C(O)C1CCCCC1C(=O)Nc1ccc(Cl)cc1 (stereo unspecified),inactive
13,CN(C)C(=O)c1ccc(NC(=O)COC(=O)c2cc3c(s2)CCCCC3)cc1,inactive
14,CCOC(=O)/C(C#N)=C/c1ccc(OCC(=O)Nc2ccccc2)c(OC)c1,inactive
15,CN(C)C(=O)CCc1ccc2c3c([nH]c2c1)[C@]1(C)[C@@H](C(=O)N2CCCCC2)C[C@H](CC(=O)NCCC2=CCCCC2)C(=O)N1CC3,16.4 µM (active)
16,O=c1cc(CO)oc(C(Nc2cccc(C(F)(F)F)c2)c2ccccn2)c1O (stereo unspecified),inactive
17,Cc1cc2cc(CNC(=O)c3ccc(S(=O)(=O)N4CCOCC4)cc3)ccc2[nH]1,inactive
18,Cc1nn(-c2ccccc2)c2c1C(=O)NC(=O)C(C)(C)C2,inactive
19,Cc1nc(N2CCOCC2)sc1C(=O)NN,inactive
20,O=c1c(-c2ccccc2Cl)c[nH]n1-c1ccccc1,inactive
21,O=C(Nc1ccc(N2C(=O)c3cccc4cccc(c34)C2=O)cc1)c1ccc(N2CCCCC2)c([N+](=O)[O-])c1,7.31 µM (active)
22,Oc1ccc(N2CCN(C(=S)NCc3ccccc3)CC2)cc1,13 µM (active)

row,Compound,Potency
1,CN(C)CCOc1ccc(Cl)cc1C(C)(C)C,inactive
2,O=C(CN1CCN(C(=O)c2cccc(F)c2)CC1)Nc1ccccc1F,inactive
3,Cc1noc(C)c1-c1cc(NCc2cccnc2)ncn1,inactive
4,CCOc1cc(CO)ccc1OCC(=O)N1CCCCC1,inactive
5,Cn1c2c(c(=O)n(C)c1=O)C(c1cccc(F)c1)C(C#N)=C(N)O2 (stereo unspecified),inactive
6,CCN1/C(=C/c2ccc3ccc(C)cc3[n+]2CC)Sc2ccccc21,2.06 µM (active)
7,CCCNC(=O)CCc1c(C)nc2c(c(C)nn2-c2ccccc2)c1C,inactive
8,Cc1ccccc1CN1C(=O)CSCC1(C)C(=O)Nc1c(C)cccc1C (stereo unspecified),inactive
9,CCOC(=O)CSc1nnc(-c2ccc([N+](=O)[O-])cc2)o1,inactive
10,COc1ccc(/C=N/NC(=O)Nc2ccc3nsnc3c2)c(OC)c1,inactive
11,O=S1(=O)C=C(SCCN2CCCC2)c2ccccc21,inactive
12,O=C(Nc1ccc(Cl)cc1)c1csc([C@H]2C[C@H](O)[C@@H](CO)O2)n1,inactive
13,COc1ccc(C(CC(=O)Nc2ccc(C)cc2)NC(=O)C(F)(F)F)cc1 (stereo unspecified),inactive
14,COc1ccc(NC(=O)COC(=O)C2COc3ccccc3O2)cc1 (stereo unspecified),inactive
15,COc1c(C(C)C)oc2cc3oc(=O)ccc3cc12,inactive
16,Cc1[nH]c2ccc(S(N)(=O)=O)cc2c1C,inactive
17,CCOCCCNS(=O)(=O)Cc1ccccc1,inactive
18,COc1cccc(C(=O)N(Cc2cccc(Cl)c2)Cc2ccco2)c1,14.6 µM (active)
19,COc1ccccc1C(=O)Nn1cnnc1,inactive
20,O=S(=O)(/N=C(/Nc1ccccn1)c1ccccc1)c1ccc(Cl)cc1,inactive
21,COc1ccccc1CNS(=O)(=O)c1ccc2c(c1)NC(=O)CS2,inactive
22,CCc1ccc(Nc2nn3c(=O)c4cc5c(cc4nc3s2)OCO5)cc1,inactive

row,Compound,Potency
1,Cc1ccc(-n2c(SCC(=O)Nc3ccc4c(c3)OCO4)nnc2-c2ccoc2C)cc1,inactive
2,O=C(O)c1ccccc1-c1ccccc1C(=O)NCc1cccnc1,inactive
3,CCC1CCCCN1C(=S)NC(=O)c1ccco1 (stereo unspecified),inactive
4,CCC(=O)c1ccc(OCC(=O)Nc2ccc(N3CCCCC3)cc2)cc1,20.6 µM (active)
5,CCN(CC(=O)NCc1ccc(F)cc1)S(=O)(=O)c1ccc(Cl)s1,inactive
6,CN(C)c1ccc(C2Nc3ccccc3C(=O)N2NS(=O)(=O)c2ccccc2)cc1 (stereo unspecified),inactive
7,O=C(COc1ccc(Cl)cc1)Nc1ccc(-c2nc3cc(Cl)ccc3o2)c(O)c1,inactive
8,Cn1nccc1NS(=O)(=O)c1ccc(F)cc1,inactive
9,COc1ccc(CCN2C(=O)c3oc4cc(C)cc(C)c4c(=O)c3C2c2ccccc2F)cc1OC (stereo unspecified),2.91 µM (active)
10,O=C(NNc1nc(N2CCCC2)nc(N2CCCC2)n1)c1ccccc1,inactive
11,CNC(=O)C[C@H]1C(=O)N(Cc2ccccc2)C[C@@H]1CSC,inactive
12,CC(=O)c1cccc(NC(=O)c2nc(-c3ccccc3)n(-c3cccc(C)c3)n2)c1,10.3 µM (active)
13,N#Cc1c(NC(=O)C2CCCO2)sc2c1CCCCC2 (stereo unspecified),inactive
14,COc1ccccc1N1CCN(C(=O)c2ccc(Cl)c(S(=O)(=O)N3CCCC3)c2)CC1,18.4 µM (active)
15,COc1ccc(N2CCN(S(=O)(=O)c3cc(Br)cnc3N)CC2)cc1,inactive
16,CC(C(=O)N1CCOCC1)N1c2cccc3cccc(c23)S1(=O)=O (stereo unspecified),inactive
17,Cc1cccc(CSc2nnc(NC(=O)CSc3nnc(C)s3)s2)c1,inactive
18,Cc1ccc(NC(=O)Nc2nnc(-c3ccncc3)s2)cc1,11.6 µM (active)
